“And” between values parts separate entries of the source, which are not always exact repeats. Equal values may be shown once. The campaign covered roughly 5,500 compounds. About 2,000 (36%) were called active. Roughly 18% stayed inconclusive and do not appear here. No stated cut-off is given here; in the data, active means normalized growth mostly below about 0.91 (no sharp cut-off); inconclusive means no clear call, values can overlap the other calls; inactive means mostly above about 0.92. The list shows a part of the results.
Test: chemical genetic growth profiling, strain panel (AID 1159580);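 further: tested at 20 µM; growth read once vehicle control cultures reached saturation at 30 °C; 1 = growth at the plate median or of vehicle wells; lower values mean less growth of the strain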
Settings: growth OD

Measured: normalized growth

CO[C@@H]1C[C@H](O[C@H]2CC[C@]3(C)C4CC[C@]5(C)[C@@H](C6=CC(=O)OC6)CC[C@]5(O)[C@@H]4CC[C@]3(O)C2)O[C@H](C)[C@@H]1O (some centres not stated)
active: S. cerevisiae deletion strains, locus YAL013W, strain DEP1, hits give low values 0.869 | S. cerevisiae deletion strains, locus YDL192W, strain arf1, hits give low values 0.888 | S. cerevisiae deletion strains, locus YDR502C, strain sam2, hits give low values 0.893 | S. cerevisiae deletion strains, locus YGR135W, strain pre9, hits give low values 0.865 | S. cerevisiae deletion strains, locus YHR200W, strain rpn10, hits give low values 0.92 | S. cerevisiae deletion strains, locus YIL125W, strain kgd1, hits give low values 0.926 | S. cerevisiae deletion strains, locus YKL085W, strain MDH1 (second series), hits give low values 0.897 | S. cerevisiae deletion strains, locus YKL085W, strain MDH1, hits give low values 0.897 | S. cerevisiae deletion strains, locus YKR001C, strain vps1, hits give low values 0.76 | S. cerevisiae deletion strains, locus YLR418C, strain cdc73, hits give low values 0.651 | S. cerevisiae deletion strains, locus YMR223W, strain ubp8, hits give low values 0.889 | S. cerevisiae deletion strains, locus YOR184W, strain ser1, hits give low values 0.606 | S. cerevisiae strains, strain wild type, hits give low values 0.899
inactive: S. cerevisiae deletion strains, locus YBR021W, strain FUR4, hits give low values 0.961 | S. cerevisiae deletion strains, locus YBR229C, strain ROT2, hits give low values 1 | S. cerevisiae deletion strains, locus YCL029C, strain bik1, hits give low values 1.02 | S. cerevisiae deletion strains, locus YDL035C, strain GPR1, hits give low values 0.905 | S. cerevisiae deletion strains, locus YDL074C, strain BRE1, hits give low values 0.987 | S. cerevisiae deletion strains, locus YDL101C, strain DUN1, hits give low values 1.02 | S. cerevisiae deletion strains, locus YDL134C, strain PPH21, hits give low values 1 | S. cerevisiae deletion strains, locus YDL185W, strain tfp1, hits give low values 1.05 | S. cerevisiae deletion strains, locus YDR101C, strain arx1, hits give low values 1.01 | S. cerevisiae deletion strains, locus YDR162C, strain NBP2, hits give low values 0.881 | S. cerevisiae deletion strains, locus YDR318W, strain mcm21, hits give low values 0.987 | S. cerevisiae deletion strains, locus YDR388W, hits give low values 1 | S. cerevisiae deletion strains, locus YEL061C, strain CIN8, hits give low values 1.01 | S. cerevisiae deletion strains, locus YER110C, hits give low values 1.02 | S. cerevisiae deletion strains, locus YER155C, strain BEM2, hits give low values 1.01 | S. cerevisiae deletion strains, locus YER167W, strain BCK2, hits give low values 0.95 | S. cerevisiae deletion strains, locus YGL078C, strain dbp3, hits give low values 0.96 | S. cerevisiae deletion strains, locus YGL086W, strain mad1, hits give low values 0.935 | S. cerevisiae deletion strains, locus YGL248W, strain PDE1, hits give low values 1.02 | S. cerevisiae deletion strains, locus YGR078C, strain PAC10, hits give low values 0.926 | S. cerevisiae deletion strains, locus YGR252W, strain gcn5, hits give low values 0.844 | S. cerevisiae deletion strains, locus YHR030C, strain SLT2, hits give low values 1.02 and 1.05 | S. cerevisiae deletion strains, locus YHR079C, strain IRE1 (second series), hits give low values 1.02 | S. cerevisiae deletion strains, locus YHR079C, strain IRE1, hits give low values 1.07 | S. cerevisiae deletion strains, locus YHR094C, strain hxt1, hits give low values 1.02 | S. cerevisiae deletion strains, locus YHR129C, strain ARP1, hits give low values 1.01 | S. cerevisiae deletion strains, locus YIL066C, strain RNR3, hits give low values 0.956 | S. cerevisiae deletion strains, locus YIL073C, strain SPO22, hits give low values 1.04 | S. cerevisiae deletion strains, locus YIR030C, strain dcg1, hits give low values 1.01 | S. cerevisiae deletion strains, locus YJL095W, strain BCK1, hits give low values 1.03 and 1.05 | S. cerevisiae deletion strains, locus YJL134W, strain LCB3, hits give low values 1.01 | S. cerevisiae deletion strains, locus YJL168C, strain set2, hits give low values 1.02 | S. cerevisiae deletion strains, locus YJL187C, strain SWE1 (second series), hits give low values 1.04 | S. cerevisiae deletion strains, locus YJR043C, strain POL32, hits give low values 0.949 | S. cerevisiae deletion strains, locus YJR066W, strain TOR1, hits give low values 0.987 | S. cerevisiae deletion strains, locus YJR075W, strain HOC1, hits give low values 0.901 | S. cerevisiae deletion strains, locus YKL009W, strain mrt4, hits give low values 0.917 | S. cerevisiae deletion strains, locus YKL068W, hits give low values 0.996 | S. cerevisiae deletion strains, locus YLR039C, strain RIC1, hits give low values 0.887 | S. cerevisiae deletion strains, locus YLR058C, strain SHM2, hits give low values 1.01 | S. cerevisiae deletion strains, locus YLR102C, strain apc9, hits give low values 1.03 | S. cerevisiae deletion strains, locus YLR113W, strain HOG1, hits give low values 0.964 | S. cerevisiae deletion strains, locus YLR262C, strain YPT6, hits give low values 0.879 | S. cerevisiae deletion strains, locus YLR268W, strain sec22, hits give low values 0.95 | S. cerevisiae deletion strains, locus YLR330W, strain CHS5, hits give low values 1.01 | S. cerevisiae deletion strains, locus YLR342W, strain FKS1 (second series), hits give low values 0.953 | S. cerevisiae deletion strains, locus YLR371W, strain rom2, hits give low values 1.05 | S. cerevisiae deletion strains, locus YML016C, strain PPZ1, hits give low values 1 | S. cerevisiae deletion strains, locus YML032C, strain rad52, hits give low values 0.988 | S. cerevisiae deletion strains, locus YML124C, strain tub3, hits give low values 1.02 | S. cerevisiae deletion strains, locus YMR078C, strain ctf18, hits give low values 1.02 | S. cerevisiae deletion strains, locus YMR263W, strain SAP30, hits give low values 1.02 | S. cerevisiae deletion strains, locus YMR307W, strain GAS1, hits give low values 0.815 | S. cerevisiae deletion strains, locus YNL067W, strain RPL9B, hits give low values 0.99 | S. cerevisiae deletion strains, locus YNL128W, strain TEP1, hits give low values 0.925 | S. cerevisiae deletion strains, locus YNL153C, strain GIM3, hits give low values 1.03 | S. cerevisiae deletion strains, locus YNL183C, strain NPR1, hits give low values 0.988 | S. cerevisiae deletion strains, locus YNL233W, strain BNI4, hits give low values 0.941 | S. cerevisiae deletion strains, locus YNL250W, strain rad50, hits give low values 0.964 | S. cerevisiae deletion strains, locus YNL271C, strain bni1, hits give low values 0.999 | S. cerevisiae deletion strains, locus YNL298W, strain CLA4, hits give low values 0.944 | S. cerevisiae deletion strains, locus YNL307C, strain MCK1, hits give low values 1.02 | S. cerevisiae deletion strains, locus YNL322C, strain KRE1, hits give low values 0.999 | S. cerevisiae deletion strains, locus YNR052C, strain pop2, hits give low values 1.02 | S. cerevisiae deletion strains, locus YOL012C, strain htz1 2.27 | S. cerevisiae deletion strains, locus YOL147C, strain pex11, hits give low values 1.02 | S. cerevisiae deletion strains, locus YOR061W, strain CKA2, hits give low values 1.01 | S. cerevisiae deletion strains, locus YOR069W, strain VPS5, hits give low values 1.01 | S. cerevisiae deletion strains, locus YOR136W, strain idh2, hits give low values 0.983 | S. cerevisiae deletion strains, locus YOR144C, strain elg1, hits give low values 1.01 | S. cerevisiae deletion strains, locus YOR231W, strain MKK1, hits give low values 1.05 | S. cerevisiae deletion strains, locus YOR316C, strain cot1, hits give low values 1.02 | S. cerevisiae deletion strains, locus YPL055C, strain LGE1, hits give low values 0.877 | S. cerevisiae deletion strains, locus YPL256C, strain CLN2, hits give low values 1.11 | S. cerevisiae deletion strains, locus YPR119W, strain clb2, hits give low values 1.02 | S. cerevisiae deletion strains, locus YPR141C, strain kar3, hits give low values 1.02 | S. cerevisiae deletion strains, locus YPR163C, strain tif3, hits give low values 0.993 | S. cerevisiae deletion strains, locus YPR167C, strain met16, hits give low values 0.934 | S. cerevisiae deletion strains, strain wtn01, hits give low values 0.921
